Whole data set: some 33,000 sequences, median “E-score (-0.5 to 0.5)” near -0.053, cut for the highest 2% near 0.37. This excerpt belongs to a sample that is enriched for the highest values.
Biological target: Hap1 (UniProt P0CE41)
Test: PBM E-score (8-mer binding enrichment) (E-score (-0.5 to 0.5)); higher = stronger / more preferred TF binding
Conditions: protein concentration: 200 nM; construct: GST-DNA-binding domain
Description: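 Universal 'all 10-mer' protein binding microarrays (Agilent AMADID 015681) probed with GST-tagged S. cerevisiae TFs (full-length or DBD) made by in vitro transcription/translation (PURExpress), about 100-200 nM. Bound TF was detected with fluorescent anti-GST. Each ungapped 8-mer (which stands for itself and its reverse complement) is scored by the PBM enrichment score (E-score), a modified Wilcoxon-Mann-Whitney statistic from -0.5 to +0.5, computed with the Universal PBM Analysis Suite. Scale: above 0.35 generally sequence-specific binding.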

Chain of UniProt P0CE41 (P0CE41 whole entry): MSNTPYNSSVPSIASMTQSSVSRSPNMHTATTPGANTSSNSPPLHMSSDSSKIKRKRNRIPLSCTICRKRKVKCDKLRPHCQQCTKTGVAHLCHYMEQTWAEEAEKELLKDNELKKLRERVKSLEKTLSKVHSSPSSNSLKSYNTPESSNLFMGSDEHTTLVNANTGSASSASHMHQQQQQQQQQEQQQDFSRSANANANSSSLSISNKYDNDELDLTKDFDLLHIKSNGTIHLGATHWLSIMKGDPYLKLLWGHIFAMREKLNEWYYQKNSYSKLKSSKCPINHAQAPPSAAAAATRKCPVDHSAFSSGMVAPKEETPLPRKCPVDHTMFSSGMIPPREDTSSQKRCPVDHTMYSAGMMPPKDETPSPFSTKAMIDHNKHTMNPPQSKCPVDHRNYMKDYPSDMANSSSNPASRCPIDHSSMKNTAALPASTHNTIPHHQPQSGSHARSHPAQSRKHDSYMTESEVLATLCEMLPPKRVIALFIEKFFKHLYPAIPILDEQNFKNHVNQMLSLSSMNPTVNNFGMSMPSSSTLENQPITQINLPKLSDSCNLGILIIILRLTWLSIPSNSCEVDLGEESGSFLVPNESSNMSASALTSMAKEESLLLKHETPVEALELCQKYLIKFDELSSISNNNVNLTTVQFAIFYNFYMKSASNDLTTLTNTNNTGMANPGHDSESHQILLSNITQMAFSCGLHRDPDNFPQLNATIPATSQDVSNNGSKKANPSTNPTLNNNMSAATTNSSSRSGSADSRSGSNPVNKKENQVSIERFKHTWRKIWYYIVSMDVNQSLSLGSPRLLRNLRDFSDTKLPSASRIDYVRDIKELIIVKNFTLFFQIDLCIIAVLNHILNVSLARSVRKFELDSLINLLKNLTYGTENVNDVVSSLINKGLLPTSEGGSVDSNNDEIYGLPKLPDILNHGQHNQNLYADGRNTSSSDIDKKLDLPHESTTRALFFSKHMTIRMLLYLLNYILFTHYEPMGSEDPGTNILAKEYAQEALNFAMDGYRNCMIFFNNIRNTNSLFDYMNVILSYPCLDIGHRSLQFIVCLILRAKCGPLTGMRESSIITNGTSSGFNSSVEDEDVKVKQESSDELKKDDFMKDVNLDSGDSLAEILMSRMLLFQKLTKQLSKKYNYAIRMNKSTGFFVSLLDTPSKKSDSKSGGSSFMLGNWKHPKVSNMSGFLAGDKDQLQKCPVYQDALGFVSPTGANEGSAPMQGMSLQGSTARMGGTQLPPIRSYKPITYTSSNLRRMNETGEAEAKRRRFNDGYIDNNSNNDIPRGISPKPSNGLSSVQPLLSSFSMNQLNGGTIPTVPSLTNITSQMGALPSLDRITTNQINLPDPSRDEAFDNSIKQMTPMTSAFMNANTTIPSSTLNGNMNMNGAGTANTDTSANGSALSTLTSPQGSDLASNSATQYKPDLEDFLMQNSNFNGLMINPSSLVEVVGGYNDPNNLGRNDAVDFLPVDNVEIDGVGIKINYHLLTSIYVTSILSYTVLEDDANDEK

Sequence | PBM E-score
AAAGAATT | -0.0164
AGTTTGGA | -0.274
CGGACCAC | 0.279
AGTCGTAA | 0.00615
GTCCGTTA | 0.444
ATCGGAAG | 0.236
AGACACGC | -0.0363
CGGCGTTA | 0.476
GTCCCCGA | 0.269
CGCCGGTC | 0.295
CAACTCCG | 0.398
CACCGGAG | 0.341
CGCGCGAC | 0.2
AGTAGTGA | -0.1
CGGGGTTA | 0.485
AGGTGCTC | -0.269
CGCTCGGA | 0.404
ATCGCCCC | -0.0327
CTACTCCA | -0.0772
ACCGCAAT | 0.239
ATACTCCC | 0.115
AATTGCAC | -0.191
CGGTTCTA | 0.276
CGTCGGAC | 0.338
GGAAAACA | 0.139

Sequence | PBM E-score
CCACCGGG | 0.34
GAAACGTC | -0.0511
CCAAATTC | -0.0397
CCTGTGGA | -0.336
ACTTCTAC | -0.119
CGACCAAC | -0.0313
AGGCGATA | 0.119
ACCCGGGT | 0.393
ACCGGCAA | 0.272
ACCGCAGT | 0.106
ATACCGAT | 0.288
AACCGAAT | 0.301
CCCTCAAG | -0.233
AGCGTACT | -0.0657
ACGCCGGG | 0.306
CGATCGGA | 0.354
ATCCTCTC | -0.186
AACTCGGA | 0.345
CGTACGAC | -0.0847
ACCACAGC | -0.127
CACTCGGG | 0.159
ATACGGAA | 0.33
CAGTAGGC | -0.174
AGGTACGG | 0.0524
ACCAGAGT | -0.222

Sequence | PBM E-score
ACTCCGCG | 0.371
CTCCGGAG | 0.467
CTCTACAA | -0.178
GCTTCATA | -0.0731
ATAAGCCG | 0.3
CCGGTATA | 0.425
GCCGAGCA | 0.236
TGTCCAAA | -0.133
AACACCGG | 0.409
CCGGAATC | 0.416
GTCGCCGA | 0.246
ACGGGTAT | 0.0846
AGGAGGCC | -0.254
CTCGGACA | 0.415
CTAGAGAA | -0.207
CGGAGCGA | 0.331
ATGTAGCG | -0.0634
CCCCCCGA | 0.253
CTGTCCGC | 0.113
CTATGAGA | -0.248
ATAACCAA | -0.182
AGCCCTTG | -0.311
CTGCCGGC | 0.322
GGGAGTTA | 0.247
AACCCCCA | -0.217

Sequence | PBM E-score
AATCCCGC | 0.257
ACTGTACG | -0.167
GGGATTTA | 0.327
GGGCCCGA | 0.317
GCGGAGAA | 0.349
CCCGACCG | 0.379
AAAAGGTT | -0.211
GCCCTTCA | -0.165
CGAACCAG | -0.00442
CCGGCCCG | 0.434
GGTGATAC | 0.14
CGAAAGAG | 0.0191
CGGCGCCG | 0.406
GAGGAACC | -0.0105
GATCAAAC | -0.0316
CGGACCCA | 0.346
GAGCTGCA | -0.00591
AAAACAAA | 0.043
AACTCCGC | 0.389
CACCGGAC | 0.417
AGCGCATG | -0.2
GGCGATAA | 0.392
ATGACGAG | -0.168
TTGCAAAA | -0.00902
CCGGGTTC | 0.296

Sequence | PBM E-score
ACGGATAT | 0.43
CGTTTACA | -0.145
TGGCAGAA | -0.0128
ATATGGAC | -0.0394
CGATCTGC | 0.156
GATATCGC | 0.304
GGGCTACA | -0.0843
CTACCCGA | 0.161
GCGGGAAC | 0.212
AATCGGAC | 0.345
GAATCGAA | -0.142
CCCTCGGC | 0.268
ATGATCCC | 0.0807
AAAGAGCC | -0.12
CATTAACC | 0.0537
CGGGGATA | 0.475
GGCGGTAA | 0.373
GCTTAACC | -0.0526
ACCAAACT | -0.13
AGGACGAA | 0.128
AGCCGGAT | 0.418
AAAACGGG | 0.174
AGGGCCCG | 0.106
CCCGGAAG | 0.358
CTAACCCC | 0.235

Sequence | PBM E-score
AACACAGA | -0.116
CATAAGAC | 0.0262
TCCCGAGA | 0.261
CATCCGCA | 0.224
ATACGTCA | 0.0245
AGATCGGG | 0.153
ATTGCCGA | 0.375
TAATTAGA | 0.0224
AGACCTTA | -0.154
ACTGTCAG | -0.224
GGAGATAA | 0.455
CGCCGCCG | 0.276
TAAGCCGA | 0.382
CCGGTACG | 0.342
GACTCGGA | 0.405
CCCGGAGC | 0.354
AGGTCCCA | -0.174
CAACTGTA | -0.234
CTCGGAGC | 0.322
GGCGATAC | 0.265
CATGTCTC | 0.131
ACATGGAC | -0.143
CCGGCGGA | 0.421
ACTTCCGG | 0.382
AGCGCGGA | 0.223

Sequence | PBM E-score
AATTACCC | 0.0864
TACGGTAA | 0.0382
CCCGGGCG | 0.383
ACTCCGGG | 0.39
CCGCTATA | 0.27
GCCGGGAC | 0.185
ACCTCGAA | -0.135
ATTCGGCA | 0.224
AGTGGAAC | 0.0266
AAGCCCGG | 0.407
AGTGAGCA | -0.28
AGACCTGA | -0.0959
ACGGCCTG | -0.0121
AAAGTGCT | -0.21
ACCGGGTC | 0.194
AATATCCG | 0.414
ATTCCGTG | 0.294
AGTTTCCC | -0.0919
CCGGGGCC | 0.318
AGATTATA | -0.0616
ACCCGGGA | 0.328
ATGGAGTC | -0.104

Reference: the supplement of paper PMC3334620
